Measured values reported in PubChem BioAssay (Tox21).
Inconclusive results are not listed. Activity calls are given as the source filed them. Unless noted, calls come from the whole dose curve; as a rule, active = well fitted curve in the direction sought with a large enough effect in the repeat runs; inconclusive = weak or mixed curves; inactive = no such curve, though single readings can be large; an effect the other way counts as inactive or inconclusive.

Experiments:
[1] = qHTS assay for small molecule agonists of the p53 signaling pathway (AID 651631; calls by dose curve; note: nearly all actives have a fitted effect of over 15% in size)
Method in brief: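 Stably transfected HCT-116 cells (beta-lactamase behind p53 response elements) get compounds after a 5 h settling period; 16 h later at 37 °C, FRET substrate is loaded and fluorescence read after 2 h.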

[2] = qHTS assay for small molecule agonists of the p53 signaling pathway - cell viability (AID 651633; calls by dose curve;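 note: p53RE-bla HCT reporter cells with a stable beta-lactamase p53 reporter; series mostly up to about 83 µM; nearly all actives have a fitted effect of over 30% in size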)
Method in brief: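 Viability counter-read: CellTiter-Glo luminescence (30 min, room temperature) in the same p53RE-bla plates. These plates had been exposed to compounds for 16 h at 37 C.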

[3] = qHTS assay for small molecules that induce genotoxicity in human embryonic kidney cells expressing luciferase-tagged ATAD5 - cell viability (AID 651634; calls by dose curve; note: nearly all actives have a fitted effect of over 25% in size)
Method in brief: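 HEK293T cells expressing luciferase-tagged ATAD5 were exposed to compound or DMSO for 15.5 hr at 37C, 5% CO2. Viability was then read as live-cell protease activity by CellTiter-Fluor fluorescence after 30 min at 37C.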

[4] = qHTS assay for small molecule disruptors of the mitochondrial membrane potential - cell viability (AID 720634; calls by dose curve;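 note: human HepG2 liver cancer cells; series mostly up to about 83 µM; nearly all actives have a fitted effect of over 20% in size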)
Method in brief: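 HepG2 cells seeded overnight at 37 C, then exposed to compound or DMSO for 1 hr at 37 C, 5% CO2. m-MPI dye added, then CellTiter-Glo for 30 min at room temperature; viability read as ATP luminescence.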

[5] = qHTS assay for small molecule disruptors of the mitochondrial membrane potential (AID 720635); note: potency is the fitted concentration of half-maximal effect
Method in brief: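 Mitochondrial membrane potential tracked with Mito-MPS dye, red aggregates (ex 540/em 590 nm) against green monomers (ex 490/em 535 nm). Compound treatment 1 hr at 37C, dye 30 min in HepG2.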

[6] = qHTS assay to test for compound auto fluorescence at 590 nm (red) in HepG2 cells (AID 720674)
Method in brief: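 We screened compounds on adherent HepG2 cells, incubating them for an hour at 37 C in 5% CO2 before reading emission at 590 nm under 540 nm excitation; values reflect equivalence to Rose Bengal sodium fluorescence.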

[7] = qHTS assay to test for compound auto fluorescence at 535 nm (green) in HepG2 cells (AID 720675)
[8] = qHTS assay to test for compound auto fluorescence at 460 nm (blue) in HEK293 cells (AID 720678)
Method in brief: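 Blue read-out at excitation 405 nm and emission 460 nm follows overnight compound exposure of HEK293 cells at 37C in 5% CO2. Activity is given as auto fluorescence equivalency to triamterene.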

[9] = qHTS assay to test for compound auto fluorescence at 590 nm (red) in HEK293 cells (AID 720679)
Method in brief: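 Red channel, Ex/Em 540/590nm; signal expressed as equivalency to Rose Bengal sodium. HEK293, 2,000 cells/well, 10% dialyzed FBS; 23 nL compound pinned after 4-5 hr attachment; overnight 37C/5% CO2 before reading.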

[10] = qHTS assay to test for compound auto fluorescence at 535 nm (green) in HEK293 cells (AID 720680)
[11] = qHTS assay to test for compound auto fluorescence at 460 nm (blue) in HEK293 cell free culture (AID 720681)
Method in brief: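 Blue fluorescence (Ex 405/Em 460 nm, triamterene-equivalent) was read immediately after pin transfer of compound or DMSO into medium (DMEM, 10% FBS) without cells.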

[12] = qHTS assay to test for compound auto fluorescence at 590 nm (red) in HEK293 cell free culture (AID 720683)
Method in brief: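 Red-channel autofluorescence of compounds in culture medium (DMEM, 10% FBS), no cells, measured at 540/590 nm. Rose Bengal sodium is the reference fluorophore for equivalence.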

[13] = qHTS assay to test for compound auto fluorescence at 590 nm (red) in HepG2 cell free culture (AID 720684)
Method in brief: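 Plate contents were MEM with 10% FBS plus test compound or DMSO, no cells. Fluorescence was recorded with 540 nm excitation and 590 nm emission.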

[14] = qHTS assay to test for compound auto fluorescence at 460 nm (blue) in HepG2 cell free culture (AID 720685)
Method in brief: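 Compound (23 nL) or DMSO pinned into cell-free MEM with 10% FBS; blue fluorescence read at 405/460 nm excitation/emission, expressed as auto-fluorescence equivalency to triamterene.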

[15] = qHTS assay to test for compound auto fluorescence at 535 nm (green) in HepG2 cell free culture (AID 720686)
[16] = qHTS assay for small molecules that induce genotoxicity in human embryonic kidney cells expressing luciferase-tagged ATAD5 (AID 651632); note: nearly all actives have a fitted effect of over 15% in size
Method in brief: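 HEK293T cells carrying a luciferase reporter tagged to ATAD5 were exposed to compound or DMSO vehicle for 16 hr at 37C, 5% CO2. Amplite was added, and after 30 min at room temperature luciferase activity was read as a marker of ATAD5 induction.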

[17] = qHTS assay to test for compound auto fluorescence at 460 nm (blue) in HepG2 cells (AID 720687)
Method in brief: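 Blue-channel autofluorescence (Ex/Em 405/460 nm, triamterene-equivalent) was measured after 1 hr compound exposure at 37 C, 5% CO2. Cells were HepG2, plated overnight at 37 C in MEM plus 10% FBS.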

[18] = target: Glucocorticoid receptor (Homo sapiens) (UniProt P04150); assay: qHTS assay to identify small molecule agonists of the glucocorticoid receptor (GR) signaling pathway (AID 720691; active = well fitted activation curve with a large enough effect in the signal ratio in the repeat runs, not every such curve was filed as active; the % refers to the signal ratio)
Method in brief: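 GR-bla HeLa cells (beta-lactamase reporter under glucocorticoid response element) were plated 4 h at 37 C/5% CO2, given compounds in DMSO, and incubated 18 h at 37 C. LiveBLAzer B/G FRET substrate was added for 2 h at room temperature, then fluorescence intensity read.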

[19] = target: Glucocorticoid receptor (Homo sapiens) (UniProt P04150); assay: qHTS assay to identify small molecule antagonists of the glucocorticoid receptor (GR) signaling pathway (AID 720692; active = well fitted inhibition curve with a large enough effect in the signal ratio in the repeat runs, not every such curve was filed as active; the % refers to the signal ratio)
Method in brief: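 GR-bla HeLa cells (beta-lactamase reporter under glucocorticoid response element) were pre-plated 4 h at 37 C, treated with compounds plus 5 nM dexamethasone (final) for 18 h, then read by LiveBLAzer B/G FRET fluorescence after 2 h.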

[20] = qHTS assay to test for compound auto fluorescence at 535 nm (green) in HEK293 cell free culture (AID 720682)
Method in brief: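 Using fluorescein as calibrant, autofluorescence was quantified at 485/535 nm in cell-free DMEM containing 10% FBS after pintool addition of compound or vehicle.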

Measured: Potency

Sequence of Glucocorticoid receptor (Homo sapiens) (P04150 whole entry, looked up): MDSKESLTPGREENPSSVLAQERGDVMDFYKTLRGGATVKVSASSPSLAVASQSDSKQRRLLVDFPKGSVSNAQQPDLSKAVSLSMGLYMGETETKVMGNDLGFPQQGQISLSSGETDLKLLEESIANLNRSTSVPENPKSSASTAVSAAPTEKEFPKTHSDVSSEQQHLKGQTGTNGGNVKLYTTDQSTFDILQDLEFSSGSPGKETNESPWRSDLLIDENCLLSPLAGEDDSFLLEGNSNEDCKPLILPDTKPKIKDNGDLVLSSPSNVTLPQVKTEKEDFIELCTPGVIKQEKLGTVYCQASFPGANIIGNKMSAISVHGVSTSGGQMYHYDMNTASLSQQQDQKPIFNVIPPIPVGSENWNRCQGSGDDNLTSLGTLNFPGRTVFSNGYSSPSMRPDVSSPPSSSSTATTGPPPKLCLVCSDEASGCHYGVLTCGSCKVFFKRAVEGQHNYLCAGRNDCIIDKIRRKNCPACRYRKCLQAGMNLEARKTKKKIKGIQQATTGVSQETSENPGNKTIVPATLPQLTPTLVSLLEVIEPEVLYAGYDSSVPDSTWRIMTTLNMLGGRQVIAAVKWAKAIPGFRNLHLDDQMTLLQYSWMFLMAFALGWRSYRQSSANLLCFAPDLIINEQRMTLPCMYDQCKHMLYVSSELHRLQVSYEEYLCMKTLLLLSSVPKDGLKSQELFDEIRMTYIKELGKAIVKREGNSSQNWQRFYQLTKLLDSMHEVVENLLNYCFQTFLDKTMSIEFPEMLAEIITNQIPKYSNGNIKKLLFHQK

O=c1n(CCCN2CCN(c3cccc(Cl)c3)CC2)nc2ccccn12
not listed: [16] | [17] | [18] | [19] | [20]
inactive: all other assays above

C1CCCNCC1
not listed: [1] | [10] | [20]
inactive: all other assays above

C=C1C[C@]23C[C@@]1(O)CC[C@H]2[C@@]12C=C[C@H](O)[C@@](C)(C(=O)O1)[C@H]2[C@@H]3C(=O)O
not listed: [1] | [5] | [10]
inactive: all other assays above

Brc1ccc(Oc2ccc(Br)cc2)cc1
not listed: [5] | [10] | [17]
inactive: all other assays above

CN1Cc2c(N)cccc2C(c2ccccc2)C1 (stereo not drawn)
not listed: [1] | [2] | [10]
inactive: all other assays above

CCN(CC)CCNC(=O)c1ccc(N)cc1
not listed: [1] | [5] | [10] | [18] | [19]
inactive: all other assays above

CC(C=O)Cc1ccc(C(C)(C)C)cc1 (stereo not drawn)
active: [5] 61.1 µM
not listed: [1] | [17]
inactive: all other assays above

CCOC(=O)c1ccc(O)cc1
not listed: [5] | [10] | [17] | [20]
inactive: all other assays above

Cc1cccc(C)c1[N+](=O)[O-]
not listed: [1] | [10] | [16] | [19]
inactive: all other assays above
